# Bioassay records (PubChem BioAssay)
# Sampled rows, rich in hits. Any-hit rate of the full collection: about 2.4%.
# Pol kappa inh: inhibitors of human DNA polymerase kappa; Q9UBT6; purified Pol kappa, fluorescent DNA synthesis assay, 10 min; Potency, µM (titrated, usually from 107 µM), most hits filed as inhibitors; actives 0.53% (n = 400,000)
#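 Enzyme at 10 nM met test compounds for 15 min at room temperature. Substrate addition (50 nM final) began the reaction, which was monitored by fluorescence at 0 and 10 min.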
# GLS inhibitor: glutaminase GLS (human) inhibition. O94925. GLS enzymatic activity, qHTS titration. Potency, µM (series often up to 45.5 µM), hits mostly inhibitors. actives 0.21% (n = 410,000). AID 624170
#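 Read-out is an Amplex red fluorescence increase coupled through glutamate oxidase and HRP, measured before and after 30 min room-temperature incubation. hKGA is in 45 mM KH2PO4 (pH 8.2) with 0.02% Tween-20; glutamine added as 1mM solution.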
# KAT2A inh: inhibitors of human GCN5L2 histone acetyltransferase. Q92830. GCN5L2 HAT assay, ThioGlo1 CoA-SH fluorescence. Potency, µM (doses to about 58.9 µM), hits mostly inhibitors. actives 0.21% (n = 390,000). AID 504327
#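 GCN5L2 (20nM final) in 50mM HEPES, 0.1mM EDTA pH 7.5, 0.01% Tween-20 was preincubated 15 min at room temperature with compound, then given ThioGlo1 (50uM), H3(1-25) peptide (75uM) and acetyl-CoA (70uM); CoA-thiol fluorescence (Ex340/Em540) was read at 0 and 20 min.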
# POLI inh: blocks human DNA polymerase iota activity; actives 1% (n = 390,000); Q9UNA4; Potency, µM (highest dose often 115 µM), most hits filed as inhibitors; AID 588590; Pol iota fluorescent replication assay, 10 min
#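 Fluorescent replication assay read twice, at 0 min and 10 min after adding 50 nM (final) substrate. Enzyme (10 nM) and compounds were first incubated 15 min at room temperature; enzyme-free buffer wells were negative controls.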
# POLB inh: blocks human DNA polymerase beta activity. Pol beta primer extension/strand displacement, fluorescence kinetic. Potency, µM (series often up to 114 µM), most hits filed as inhibitors. actives 1.3% (n = 340,000). AID 485314
#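 Reaction started by 50 nM substrate onto compound-treated Pol beta (10 nM, 15 min preincubation, room temperature); plates read at 0 min and 10 min. Normalized concentration-effect data fitted by four-parameter Hill equation.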
# POLH inh: DNA polymerase eta (human) inhibition | Q9Y253 | recombinant Pol eta, fluorescent DNA replication assay | Potency, µM (top dose mostly 114 µM), hits mostly inhibitors | actives 1.2% (n = 390,000) | AID 588591
# Target sequence (Q9Y253 whole entry, looked up): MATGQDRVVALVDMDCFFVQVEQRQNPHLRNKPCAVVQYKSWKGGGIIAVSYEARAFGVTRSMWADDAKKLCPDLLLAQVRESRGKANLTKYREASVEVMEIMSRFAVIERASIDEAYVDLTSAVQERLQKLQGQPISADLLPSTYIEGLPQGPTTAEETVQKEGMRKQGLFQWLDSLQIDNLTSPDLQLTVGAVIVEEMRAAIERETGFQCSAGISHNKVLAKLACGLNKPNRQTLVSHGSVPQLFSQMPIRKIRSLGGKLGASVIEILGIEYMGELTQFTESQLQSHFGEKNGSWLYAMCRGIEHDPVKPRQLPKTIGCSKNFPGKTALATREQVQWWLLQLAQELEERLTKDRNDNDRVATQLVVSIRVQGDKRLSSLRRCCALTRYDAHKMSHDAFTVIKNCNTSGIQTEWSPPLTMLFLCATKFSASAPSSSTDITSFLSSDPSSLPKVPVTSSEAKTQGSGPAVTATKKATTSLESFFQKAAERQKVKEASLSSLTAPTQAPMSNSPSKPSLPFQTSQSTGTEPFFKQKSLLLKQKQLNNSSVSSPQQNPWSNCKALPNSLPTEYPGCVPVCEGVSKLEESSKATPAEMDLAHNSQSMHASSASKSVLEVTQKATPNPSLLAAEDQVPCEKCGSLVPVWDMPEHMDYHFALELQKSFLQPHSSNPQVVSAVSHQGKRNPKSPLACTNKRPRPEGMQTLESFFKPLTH
#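 Fluorescent replication assay: 50 nM final substrate added after a 15 min room-temperature compound preincubation with 10 nM enzyme. Signal taken at 0 min and again at 10 min.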
# Numbers stand for hits; 0 = inactive; ? = inconclusive; - = no result shown; ! = not active in a repeat; [ ] = remark or other dose. Calls come from the whole dose curve; as a rule, active = well fitted inhibition curve with a large enough effect; inconclusive = small, poorly fitted or top-dose-only effect, or another doubt; inactive = no such curve, though single readings can be large or run the other way.
SMILES,Pol kappa inh,GLS inhibitor,KAT2A inh,POLI inh,POLB inh,POLH inh
O=c1cc(-c2c(O)c3ccccc3n(Cc3ccccc3)c2=O)[nH][nH]1,79.4µM,?,0,?,8.91µM,?
O=S(=O)(c1ccc(NC(=S)N2CCN(c3ccc(O)cc3)CC2)cc1)N1CCOCC1,0,7.1µM,0,0,0,0
COc1ccc(OC)c(C(c2c(C)[nH][nH]c2=O)c2c(C)[nH][nH]c2=O)c1,0,0,0,28.2µM,0,0
CN(C)/[N+]([O-])=N\Oc1cc(OC(=O)c2ccc(N)cc2)c([N+](=O)[O-])cc1[N+](=O)[O-],0,-,-,?,-,-
Cc1cc(C(=O)N2CCN(c3ccc([N+](=O)[O-])cc3)CC2)no1,0,0,0,0,0,0
COc1cccc(NS(=O)(=O)c2ccc3[nH]cc(C(=O)NC4CCCCC4)c(=O)c3c2)c1,0,0,0,?,?,89µM
COc1ccc(OC)c(-c2nnc3n2N=C(c2ccc(OC)c(OCC4CC4)c2)CS3)c1,?,0,0,0,-,0
Cc1cc(/C=C2\C(=N)N3N=C(S(C)(=O)=O)SC3=NC2=O)c(C)n1Cc1ccccc1,0,0,0,?,?,35µM
O=S(=O)(Cc1cc(NCc2ccccc2)nc(-c2ccccn2)n1)c1ccccc1,0,0,0,0,0,0
COc1cccc2cc(C(=O)N3CCN(C(=O)c4ccco4)CC3)c(=O)oc12,0,0,0,0,0,0
CCc1ccccc1NC(=O)Cn1nnc(-c2nc(-c3ccc(C)cc3)no2)c1N,0,0,0,0,0,-
O=C(Cn1cc(COc2ccccc2C(F)(F)F)nn1)c1ccc(O)cc1,0,0,-,5.01µM,-,0
COc1ccc(OCC(=O)N/N=C\c2ccco2)cc1,0,0,0,0,0,0
O=C(NOC(=O)c1ccccc1F)c1ccc(OC(F)F)cc1,0,0,0,0,0,0
O=C(c1ccc2c(c1)OCO2)c1cn(Cc2ccc(F)cc2)c2ccccc2c1=O,0,0,0,0,0,0
CCOc1cc2c(C#N)c(N3CCCC3)nc(N)c2c(N)n1,0,0,-,0,-,0
Cc1nc2cc(C(=O)O)ccc2s1,0,0,0,0,0,0
O=C(O)c1ccc(OC2CSC2)cc1,0,0,0,?,0,20µM
COc1ccc(OCC(=O)Nc2ccc(C(=O)OCc3cc(=O)n4nc(C)sc4n3)cc2)cc1,0,0,0,0,0,0
C#CCOCCOCCOCCNc1nc(N2CCN(C(=O)CCCCCCCCCCNC(=O)[C@H](CCCCN)n3cc(CCO)nn3)CC2)nc(N2CCN(C(=O)CCCCCCCCCCNC(=O)[C@H](CCCCN)n3cc(C[C@@H](C)CC)nn3)CC2)n1,0,?,0,?,-,79µM
COc1ccc(-n2nc3c(N4CCCC(C(=O)NCc5ccc(C)cc5)C4)nnc(C)c3c2C)cc1 (stereo unspecified),0,0,0,0,16µM,?
Cc1ccccc1-c1nc2c(c(SCc3cccc(Cl)c3)n1)Cc1c(CO)cnc(C)c1O2,0,0,0,0,0,0
CN(C)c1ccc(/C=C/c2ccnc3ccccc23)cc1Cl,0,-,-,0,-,-
CCOc1cc(NC(=O)c2ccco2)c(OCC)cc1NC(=O)Cc1ccc(OC)c(OC)c1,0,0,0,50.1µM,0,0
O=C(O)c1ccc2c(=O)n3c(nc2c1)/C(=C/c1ccc(C(F)(F)F)cc1)CC3,0,0,0,79.4µM,0,?
SMILES,Pol kappa inh,GLS inhibitor,KAT2A inh,POLI inh,POLB inh,POLH inh
COc1ccc(-c2nc3ccccc3s2)cc1NC(=O)COc1cccc(C)c1,?,0,0,?,0,0
CCN1C(=O)N/C(=C/c2ccc(C)o2)C1=O,0,0,0,40µM,?,0
CC[C@]1(O)C[C@H]2CN(CCC3=c4ccccc4=N[C]3[C@@](C(=O)OC)(c3cc4c(cc3OC)N(C)[C@H]3[C@@](O)(C(N)=O)[C@H](O)[C@]5(CC)C=CCN6CC[C@]43[C@@H]65)C2)C1,-,0,-,-,-,-
CCCSc1nc2sc3c(c2c(=O)[nH]1)CCN(Cc1ccccc1)C3,0,?,-,0,40µM,?
CCn1c(C)nc2cc(C(=O)N/N=C/c3ccc(N4CCOCC4)cc3)ccc21,0,0,0,?,22.4µM,0
O=C(COC(=O)c1ccc([N+](=O)[O-])s1)NC(=O)NCc1ccccc1,0,0,0,?,7.9µM,0
CC(=O)c1ccc(N=Nc2ccc(C)cc2)cc1,0,0,0,0,0,0
COc1ccc(-c2nc(CSCC(=O)NCCc3ccc(C)cc3)c(C)o2)cc1OC,0,0,0,0,0,0
O=C(NCc1ccc(/C=c2\sc3n(c2=O)CCN=3)o1)C(=O)Nc1ccccc1,-,-,0,-,4.47µM,-
C#CCOCCOCCOCCNc1nc(N2CCN(C(=O)C(Cc3cc4ccccc4[nH]3)n3cc(C(N)C(C)CC)nn3)CC2)nc(N2CCN(C(=O)C(Cc3cc4ccccc4[nH]3)n3cc(C(N)C(C)CC)nn3)CC2)n1 (stereo unspecified),0,0,0,?,20µM,0
CCOc1ccc(C(c2c(O)cc(C)n(CCOC)c2=O)N2CCN(c3ccccc3F)CC2)cc1 (stereo unspecified),0,0,0,0,0,0
Cc1[nH]n(-c2ncc(-c3ccccc3)s2)c(=O)c1C(c1ccc(Br)cc1)C(C#N)C#N (stereo unspecified),?,?,?,?,45µM,22µM
C=C(C(=O)O)c1ccc2ccccc2c1,?,-,-,79µM,-,-
COc1ccc(/C=C2\C(=N)N3N=C(CC(=O)N4CCCCC4)SC3=NC2=O)cc1,0,0,0,0,0,0
COc1ccc(/C=C2\SC(=S)N(NC(=O)c3ccncc3)C2=O)cc1OC,-,-,0,-,0,-
CCCCCCCCCCCCC/C=C/[C@@H](O)[C@H](CO)NC(=O)CCCCC,?,-,0,-,-,-
Brc1cc(Br)c[n+](CCc2ccccc2)c1,0,-,-,0,-,-
COCCN1Cc2cccc(C(=O)Nc3cc(C)cc(C)c3)c2C1=O,0,0,0,0,0,0
CC/C=C\C/C=C\C/C=C\C/C=C\C/C=C\CCCC(=O)O,?,32µM,0,-,-,-
CC(=O)c1cccc(NC(=O)COc2ccccc2C(=O)Nc2ccccc2)c1,0,-,-,0,-,-
CC(C)(C)NC(=O)COC(=O)c1cc(F)c(F)cc1Cl,0,0,0,0,0,0
COc1ccc(-c2cc(C(=O)Nc3cnn(Cc4ccc(F)cc4)c3)no2)cc1OC,0,0,0,0,0,0
CCCCCCCCCCCCCCCC(=O)OCC(O)C1OC(=O)C(O)=C1O (stereo unspecified),14µM,0,8.9µM,-,-,-
Cc1ccc2nc(N/N=C\c3ccc([N+](=O)[O-])o3)nc(-c3ccccc3)c2c1,0,0,0,?,28µM,?
COc1ccc(C2=Nn3c(nnc3-c3ccccc3Cl)SC2)cc1OCC1CC1,39.8µM,0,0,0,-,0
CC1=C(C(=O)Nc2ccccc2)C(c2cccc(Cl)c2)n2nc(SCC(=O)c3ccc(C)cc3)nc2N1 (stereo unspecified),0,0,0,0,0,0
CCOc1ccc(Sc2cc(C(=O)NCc3ccccc3Cl)c3ccccc3n2)cc1,0,0,0,0,0,0
C/C(=N\Nc1ccc(Cl)c(C(=O)O)c1)c1ccc(N2CCOCC2)cc1,?,?,0,?,0,28.2µM
CC(=O)N1CCc2cc(S(=O)(=O)CCC(=O)N3CCN(c4ccccc4)CC3)ccc21,0,0,0,0,1.26µM,0
CCN1C(=NCc2cccc(C(F)(F)F)c2)N[C@@H](c2cccc(C(F)(F)F)c2)C(C(=O)OC)=C1C,0,-,-,0,-,-
